Results filed as inconclusive are left out. Activity calls are given as the source filed them. Unless noted, calls come from the whole dose curve; as a rule, active = well fitted curve in either direction with a large enough effect (not every such curve was filed as active); inconclusive = small, poorly fitted or top-dose-only effect, or another doubt; inactive = flat fitted curve, though single readings scatter.
Key:
[1] = biological target: Lysosomal acid glucosylceramidase (Homo sapiens) (UniProt P04062); test: Glucocerebrosidase-p2 (AID 348; in the data active = potency below about 10 µM; note: potency is the fitted concentration of half-maximal effect); details: purified GBA, blue fluorogenic substrate, 40 min
Procedure, shortened: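 Normal human glucocerebrosidase (0.2 nM) with blue fluorogenic substrate (80 uM final) in citrate/phosphate pH 5.9 with 10mM sodium taurocholate, 0.01% tween-20; 40 min RT, NaOH/glycine stop; fluorescence Ex 365/Em 440; AC50 from a titration from 0.6 nM upwards.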

[2] = AP1 Signaling Pathway (AID 357); details: ME-180 AP-1-bla reporter, EGF-induced, beta-lactamase ratio, 5 h; at 7.69 µM (top of the series) unless noted;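 note: ME-180 reporter cells stimulated with EGF at its EC50 level; % is set by controls: 0 for no effect and ±100 for the full control effect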
Procedure, shortened: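 Cells are seeded overnight, exposed to compound titrations and an EC50 level of EGF for 5 hours at 37 °C, then loaded with CCF4 dye for 2.5 hours. Beta-lactamase activity under the AP-1 element is read as a blue/green ratio.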

[3] = Stat Signaling Pathway (AID 446); details: ME-180 (cervical carcinoma) SIE beta-lactamase reporter, IL-6 stimulated, 5 h; at 7.69 µM (top of the series) unless noted;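 note: ME-180 cervical cancer cells given 40 pM IL-6 alongside compound; SIE-controlled beta-lactamase reporter measured as 460/530 nm FRET emission ratio; % is set by controls: 0 for no effect and ±100 for the full control effect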
Procedure, shortened: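 Normalization used AC90 stimulation (300 pM IL-6) and AC90 inhibition (125 nM pan-JAK inhibitor at 40 pM IL-6). The underlying signal is SIE-driven beta-lactamase in ME-180 cells after 5 h IL-6 exposure with compound.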

[4] = biological target: Glucocorticoid receptor (Homo sapiens) (UniProt P04150); test: GR-GFP Redistribution (AID 450;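 active = compounds whose dose series gives a full or clear partial fitted curve of increased nuclear translocation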; note: potency is the fitted concentration of half-maximal effect); details: U2OS GR-GFP nuclear translocation, laser cytometry, 2 h
[5] = biological target: Glucocorticoid receptor (Homo sapiens) (UniProt P04150); test: GR-EFC Redistribution (AID 451; calls by dose curve; note: potency is the fitted concentration of half-maximal effect); details: CHO-K1 GR-EFC translocation, beta-gal luminescence, 2 h
Procedure, shortened: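 Translocation of GR-ED fusion to nuclear EA restores b-gal, read by luminescence after 1 h room-temperature detection. Engineered CHO-K1 biosensor cells, 1,000/well, exposed 2 h at 37 C to titrations up to 46 uM final.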

[6] = biological target: 3',5'-cyclic-AMP phosphodiesterase 4B (Homo sapiens) (UniProt Q07343); test: qHTS Assay for Inhibitors of PDE-IV (AID 607; active = well fitted activation curve with a large enough effect in the main read-out, with a control signal flat, not every such curve was filed as active; note: % of control where 0% means no effect); details: HEK293 ACTOne CNG channel cells, membrane potential fluorescence; series mostly up to 22.9 µM
Procedure, shortened: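 HEK293 ACTOne cells with CNG channel (1000/well), endogenous PDE4; membrane potential dye, compounds up to 22.9 uM final. Fluorescence Ex 535/Em 590; RO 20-1724 (100 uM final) as reference.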

Chain of Glucocorticoid receptor (Homo sapiens) (P04150 whole entry, looked up, the tested form may be a part): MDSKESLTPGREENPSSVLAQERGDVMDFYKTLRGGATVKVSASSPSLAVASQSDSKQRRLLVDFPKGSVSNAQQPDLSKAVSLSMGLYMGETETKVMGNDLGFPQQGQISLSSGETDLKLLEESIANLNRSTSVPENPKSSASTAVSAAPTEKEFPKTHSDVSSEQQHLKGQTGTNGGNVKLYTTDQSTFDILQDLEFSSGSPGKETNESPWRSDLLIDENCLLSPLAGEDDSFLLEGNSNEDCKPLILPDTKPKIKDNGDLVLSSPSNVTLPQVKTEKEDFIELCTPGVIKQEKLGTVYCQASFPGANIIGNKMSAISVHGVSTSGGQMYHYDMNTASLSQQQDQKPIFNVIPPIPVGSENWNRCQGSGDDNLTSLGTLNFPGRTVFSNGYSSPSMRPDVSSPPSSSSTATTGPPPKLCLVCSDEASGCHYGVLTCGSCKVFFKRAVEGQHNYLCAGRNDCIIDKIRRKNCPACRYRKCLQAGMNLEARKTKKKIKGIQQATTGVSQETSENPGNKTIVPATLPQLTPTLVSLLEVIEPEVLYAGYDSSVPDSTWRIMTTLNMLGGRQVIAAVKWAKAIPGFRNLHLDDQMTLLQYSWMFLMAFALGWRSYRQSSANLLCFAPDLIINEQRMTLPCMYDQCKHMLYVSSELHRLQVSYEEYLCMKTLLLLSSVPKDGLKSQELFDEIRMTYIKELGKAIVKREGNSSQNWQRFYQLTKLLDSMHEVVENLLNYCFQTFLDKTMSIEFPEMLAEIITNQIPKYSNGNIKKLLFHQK
Chain of Lysosomal acid glucosylceramidase (Homo sapiens) (P04062 whole entry, looked up): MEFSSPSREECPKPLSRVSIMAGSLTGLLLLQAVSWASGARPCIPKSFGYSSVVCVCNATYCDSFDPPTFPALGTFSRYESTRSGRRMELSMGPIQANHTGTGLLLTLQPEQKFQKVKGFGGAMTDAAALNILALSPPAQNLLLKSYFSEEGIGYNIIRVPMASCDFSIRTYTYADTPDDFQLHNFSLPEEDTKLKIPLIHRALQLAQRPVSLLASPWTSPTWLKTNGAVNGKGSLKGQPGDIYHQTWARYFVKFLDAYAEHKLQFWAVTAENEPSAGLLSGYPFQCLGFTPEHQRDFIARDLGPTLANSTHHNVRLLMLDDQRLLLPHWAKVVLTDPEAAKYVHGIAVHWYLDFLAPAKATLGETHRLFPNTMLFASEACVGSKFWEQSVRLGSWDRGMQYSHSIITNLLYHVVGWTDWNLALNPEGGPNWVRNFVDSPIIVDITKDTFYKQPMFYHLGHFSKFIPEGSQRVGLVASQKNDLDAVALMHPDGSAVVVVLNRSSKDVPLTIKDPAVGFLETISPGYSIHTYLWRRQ
Chain of 3',5'-cyclic-AMP phosphodiesterase 4B (Homo sapiens) (Q07343 whole entry, looked up): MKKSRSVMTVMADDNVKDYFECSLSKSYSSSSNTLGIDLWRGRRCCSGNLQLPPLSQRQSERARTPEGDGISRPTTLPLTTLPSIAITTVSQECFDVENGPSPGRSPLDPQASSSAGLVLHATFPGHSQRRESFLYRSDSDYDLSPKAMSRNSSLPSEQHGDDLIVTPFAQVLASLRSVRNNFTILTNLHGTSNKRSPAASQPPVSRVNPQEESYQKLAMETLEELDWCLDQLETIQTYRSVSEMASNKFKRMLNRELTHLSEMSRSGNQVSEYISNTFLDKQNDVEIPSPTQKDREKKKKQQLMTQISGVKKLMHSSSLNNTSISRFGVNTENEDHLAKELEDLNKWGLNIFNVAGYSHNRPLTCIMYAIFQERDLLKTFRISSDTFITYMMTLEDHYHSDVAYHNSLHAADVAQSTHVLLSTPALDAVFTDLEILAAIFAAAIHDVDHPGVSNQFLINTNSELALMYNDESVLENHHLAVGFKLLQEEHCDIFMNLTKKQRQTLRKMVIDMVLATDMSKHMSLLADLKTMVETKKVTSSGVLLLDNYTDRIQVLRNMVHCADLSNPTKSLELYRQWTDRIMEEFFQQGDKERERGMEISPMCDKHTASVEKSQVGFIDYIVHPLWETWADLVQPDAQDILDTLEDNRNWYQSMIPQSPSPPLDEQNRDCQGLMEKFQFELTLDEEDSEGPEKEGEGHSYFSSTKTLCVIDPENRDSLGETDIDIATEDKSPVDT

COc1ccc(CC[N@+]2(C)COc3cc4oc(=O)cc(C)c4cc3C2)cc1OC
inactive: Potency [1] 11 µM | activity change, negative = inhibition [2] 10.2% | activity, negative = inhibition [3] 5.96% | Potency [4] > 46 µM | Potency [5] > 9.22 µM | Potency [6]
